In the supplement of paper PMC9942566:
Counter-ions that a name gives are not always drawn. ± gives the standard deviation of the averaged measurements.

System: Serratia marcescens K904 PosmB-luxCDABE reporter (pMQ747)
Assay: PosmB-lux reporter fold induction (RLU/OD600 relative to no-compound control), highest over Biolog concentrations; higher = stronger Rcs reporter activation
Details: Biolog plate: PM11; well positions: C1-4; wild type K904; 4 h
Protocol: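 Serratia marcescens K904 (wild type) or its isogenic ΔrcsB mutant, carrying the Rcs-dependent PosmB-luxCDABE reporter plasmid pMQ747, was grown in LB at OD600 0.1 in Biolog Phenotype MicroArray plates PM11-20 for 4 h at 30-32°C. Each compound is present at 3-4 proprietary concentrations (not stated); per the Fig. S1 legend the value given is the highest fold over those wells. Three independent trials.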

| SMILES | PosmB-lux reporter fold induction |
| --- | --- |
| Cc1c(N)nc([C@H](CC(N)=O)NC[C@H](N)C(N)=O)nc1C(=O)N[C@H](C(=O)N[C@H](C)[C@@H](O)[C@H](C)C(=O)N[C@H](C(=O)NCCc1nc(-c2nc(C(=O)NCCC[S+](C)C)cs2)cs1)[C@@H](C)O)[C@@H](OC1OC(CO)C(O)C(O)C1OC1OC(CO)C(O)C(OC(N)=O)C1O)c1cnc[nH]1 (stereo not given in full) [Bleomycin] | 1.6 ± 0.14 |

Same assay, conditions: Biolog plate: PM11; well positions: G9-12; wild type K904; 4 h

| SMILES | PosmB-lux reporter fold induction |
| --- | --- |
| O=[Te]([O-])[O-].[K+].[K+] [Potassium tellurite] | 1.58 ± 0.69 |

Same assay, conditions: Biolog plate: PM13; well positions: A9-12; wild type K904; 4 h

| SMILES | PosmB-lux reporter fold induction |
| --- | --- |
| [Cl][Ni][Cl] [Nickel chloride] | 1.33 ± 0.21 |

Same assay, conditions: Biolog plate: PM13; well positions: B9-12; wild type K904; 4 h

| SMILES | PosmB-lux reporter fold induction |
| --- | --- |
| CCn1cc(C(=O)O)c(=O)c2cc3c(cc21)OCO3 [Oxolinic acid] | 2.12 ± 0.57 |

Same assay, conditions: Biolog plate: PM13; well positions: E5-8; wild type K904; 4 h

| SMILES | PosmB-lux reporter fold induction |
| --- | --- |
| CN[C@@H]1[C@@H](O)[C@@H](O[C@@H]2[C@@H](O)[C@H](O[C@H]3O[C@H]([C@@H](C)O)[C@@H](O)[C@H](O)[C@H]3N)[C@@H](N)C[C@H]2N)OC[C@]1(C)O [Geneticin (G418)] | 1.38 ± 0.22 |

Same assay, conditions: Biolog plate: PM14; well positions: B5-8; wild type K904; 4 h

| SMILES | PosmB-lux reporter fold induction |
| --- | --- |
| CCCCc1ccc(C(=O)O)nc1 [Fusaric acid] | 3.83 ± 1.8 |

Same assay, conditions: Biolog plate: PM14; well positions: B9-12; wild type K904; 4 h

| SMILES | PosmB-lux reporter fold induction |
| --- | --- |
| O=[As]([O-])([O-])[O-].[Na+].[Na+].[Na+] [Sodium arsenate] | 2.1 ± 0.74 |

Same assay, conditions: Biolog plate: PM14; well positions: C9-12; wild type K904; 4 h

| SMILES | PosmB-lux reporter fold induction |
| --- | --- |
| N#CO [Sodium cyanate] | 2.06 ± 0.13 |

Same assay, conditions: Biolog plate: PM14; well positions: D1-4; wild type K904; 4 h

| SMILES | PosmB-lux reporter fold induction |
| --- | --- |
| [Cl][Cd][Cl] [Cadmium chloride] | 1.35 ± 0.73 |

Same assay, conditions: Biolog plate: PM14; well positions: D5-8; wild type K904; 4 h

| SMILES | PosmB-lux reporter fold induction |
| --- | --- |
| O=C(O)CI [Iodoacetate] | 1.93 ± 0.39 |

Same assay, conditions: Biolog plate: PM14; well positions: D9-12; wild type K904; 4 h

| SMILES | PosmB-lux reporter fold induction |
| --- | --- |
| [Na+].[Na+].[O]=[Cr](=[O])([O-])[O][Cr](=[O])(=[O])[O-] [Sodium dichromate] | 1.55 ± 0.067 |

Same assay, conditions: Biolog plate: PM14; well positions: G9-12; wild type K904; 4 h

| SMILES | PosmB-lux reporter fold induction |
| --- | --- |
| O=[N+]([O-])[O-].[Na+] [Sodium nitrate] | 3.75 ± 1.3 |

Same assay, conditions: Biolog plate: PM15; well positions: E9-12; wild type K904; 4 h

| SMILES | PosmB-lux reporter fold induction |
| --- | --- |
| C[n+]1ccc(-c2cc[n+](C)cc2)cc1 [Methyl viologen] | 1.4 ± 0.25 |

Same assay, conditions: Biolog plate: PM15; well positions: G5-8; wild type K904; 4 h

| SMILES | PosmB-lux reporter fold induction |
| --- | --- |
| [N-]=[N+]=[N-] [Sodium azide] | 34 ± 10 |

Same assay, conditions: Biolog plate: PM15; well positions: H1-4; wild type K904; 4 h

| SMILES | PosmB-lux reporter fold induction |
| --- | --- |
| O=[N+]([O-])c1ncc[nH]1 [2-Nitroimidazole] | 1.17 ± 0.56 |

Same assay, conditions: Biolog plate: PM16; well positions: C1-4; wild type K904; 4 h

| SMILES | PosmB-lux reporter fold induction |
| --- | --- |
| CN(C)S(=O)(=O)N(SC(F)(Cl)Cl)c1ccccc1 [dichlofluanid] | 1.03 ± 0.34 |

Same assay, conditions: Biolog plate: PM16; well positions: C9-12; wild type K904; 4 h

| SMILES | PosmB-lux reporter fold induction |
| --- | --- |
| CCCCCCCCCCCCCCCC[n+]1ccccc1 [cetylpyridinium] | 1.47 ± 0.48 |

Same assay, conditions: Biolog plate: PM16; well positions: D1-4; wild type K904; 4 h

| SMILES | PosmB-lux reporter fold induction |
| --- | --- |
| O=[N+]([O-])c1ccc(Cl)c([N+](=O)[O-])c1 [1-chloro-2,4-dinitrobenzene] | 1.37 ± 0.54 |

Same assay, conditions: Biolog plate: PM16; well positions: F1-4; wild type K904; 4 h

| SMILES | PosmB-lux reporter fold induction |
| --- | --- |
| O=[Te]([O-])[O-].[K+].[K+] [potassium tellurite] | 1.75 ± 1.1 |

Same assay, conditions: Biolog plate: PM16; well positions: F5-8; wild type K904; 4 h

| SMILES | PosmB-lux reporter fold induction |
| --- | --- |
| O=[Se]([O-])[O-].[Na+].[Na+] [sodium selenite] | 1.03 ± 0.38 |

Same assay, conditions: Biolog plate: PM17; well positions: A5-8; wild type K904; 4 h

| SMILES | PosmB-lux reporter fold induction |
| --- | --- |
| NC(CCl)C(=O)O [b-chloro-L-alanine hydrochloride] | 1.57 ± 0.59 |

Same assay, conditions: Biolog plate: PM17; well positions: B5-8; wild type K904; 4 h

| SMILES | PosmB-lux reporter fold induction |
| --- | --- |
| CNC1CC(N)C(O)C(OC2OC(CO)C(O)C3OC4(OC(C(N)CO)C(O)C(O)C4O)OC23)C1O (stereo not given) [hygromycin B] | 1.46 ± 0.35 |

Same assay, conditions: Biolog plate: PM17; well positions: C1-4; wild type K904; 4 h

| SMILES | PosmB-lux reporter fold induction |
| --- | --- |
| Nc1ccncc1 [4-aminopyridine] | 10.2 ± 7.7 |

Same assay, conditions: Biolog plate: PM17; well positions: D1-4; wild type K904; 4 h

| SMILES | PosmB-lux reporter fold induction |
| --- | --- |
| CC1=C(C(=O)Nc2ccccc2)S(=O)(=O)CCO1 [oxycarboxin] | 2.25 ± 0.26 |

Same assay, conditions: Biolog plate: PM17; well positions: D5-8; wild type K904; 4 h

| SMILES | PosmB-lux reporter fold induction |
| --- | --- |
| Nc1ncn[nH]1 [3-amino-1,2,4-triazole] | 1.11 ± 0.18 |

Same assay, conditions: Biolog plate: PM17; well positions: G1-4; wild type K904; 4 h

| SMILES | PosmB-lux reporter fold induction |
| --- | --- |
| O=C(O)CCCc1ccc(N(CCCl)CCCl)cc1 [chlorambucil] | 1.34 ± 0.1 |

Same assay, conditions: Biolog plate: PM18; well positions: C9-12; wild type K904; 4 h

| SMILES | PosmB-lux reporter fold induction |
| --- | --- |
| Oc1c(Cl)c(Cl)c(Cl)c(Cl)c1Cl [pentachloro-phenol] | 1.04 ± 0.25 |

Same assay, conditions: Biolog plate: PM18; well positions: E5-8; wild type K904; 4 h

| SMILES | PosmB-lux reporter fold induction |
| --- | --- |
| [O-][I+3]([O-])([O-])O [sodium m-periodate] | 2.47 ± 0.4 |

Same assay, conditions: Biolog plate: PM18; well positions: E9-12; wild type K904; 4 h

| SMILES | PosmB-lux reporter fold induction |
| --- | --- |
| [Cl][Sb]([Cl])[Cl] [antimony (III) chloride] | 0.722 ± 0.067 |

Same assay, conditions: Biolog plate: PM18; well positions: F1-4; wild type K904; 4 h

| SMILES | PosmB-lux reporter fold induction |
| --- | --- |
| NNC(N)=O [semicarbazide] | 3.39 ± 0.38 |

Same assay, conditions: Biolog plate: PM18; well positions: G1-4; wild type K904; 4 h

| SMILES | PosmB-lux reporter fold induction |
| --- | --- |
| Oc1cc(Cl)ccc1Oc1ccc(Cl)cc1Cl [triclosan] | 1.45 ± 0.61 |

Same assay, conditions: Biolog plate: PM18; well positions: H5-8; wild type K904; 4 h

| SMILES | PosmB-lux reporter fold induction |
| --- | --- |
| Oc1ccccc1-c1ccccc1 [2-phenylphenol] | 2.88 ± 0.52 |

Same assay, conditions: Biolog plate: PM18; well positions: H9-12; wild type K904; 4 h

| SMILES | PosmB-lux reporter fold induction |
| --- | --- |
| CC1=CC(=O)c2c(O)cccc2C1=O [plumbagin] | 0.936 ± 0.027 |

Same assay, conditions: Biolog plate: PM20; well positions: C5-8; wild type K904; 4 h

| SMILES | PosmB-lux reporter fold induction |
| --- | --- |
| CN1[C@@H]2CC[C@H]1C[C@@H](OC(=O)C(CO)c1ccccc1)C2 (stereo not given in full) [atropine] | 2.56 ± 0.59 |

Same assay, conditions: Biolog plate: PM20; well positions: E5-8; wild type K904; 4 h

| SMILES | PosmB-lux reporter fold induction |
| --- | --- |
| CCCCCCCCCCCCNC(=N)N [dodine] | 1.94 ± 0.27 |

Same assay, conditions: Biolog plate: PM20; well positions: F1-4; wild type K904; 4 h

| SMILES | PosmB-lux reporter fold induction |
| --- | --- |
| O=c1cc(O)c2ccccc2o1 [4-hydroxyl-coumarin] | 2.25 ± 0.64 |

Same assay, conditions: Biolog plate: PM20; well positions: G1-4; wild type K904; 4 h

| SMILES | PosmB-lux reporter fold induction |
| --- | --- |
| O=C1C2CC=CCC2C(=O)N1SC(Cl)(Cl)Cl (stereo not given) [captan] | 2.3 ± 0.41 |

Same assay, conditions: Biolog plate: PM20; well positions: G9-12; wild type K904; 4 h

| SMILES | PosmB-lux reporter fold induction |
| --- | --- |
| Oc1cccc2cccnc12 [8-hydroxy-quinoline] | 2.7 ± 0.72 |

Same assay, conditions: Biolog plate: PM20; well positions: H1-4; wild type K904; 4 h

| SMILES | PosmB-lux reporter fold induction |
| --- | --- |
| O=C1C=C2C(=CCOC2O)O1 (stereo not given) [patulin] | 1.71 ± 0.23 |

Same assay, conditions: Biolog plate: PM20; well positions: H5-8; wild type K904; 4 h

| SMILES | PosmB-lux reporter fold induction |
| --- | --- |
| Cc1ccc(N(SC(F)(Cl)Cl)S(=O)(=O)N(C)C)cc1 [tolylfluanid] | 1.32 ± 0.14 |
